TAR Tat displ: HIV-1 TAR-Tat binding disruption; HIV-1 TAR RNA, Tat peptide displacement FRET; stronger effect = higher value; z-score (concentration not given with the values); 0.6% of 100,000 active; active = z-score of 3 or more in at least 2 runs
CDC25B CDK2 inh: human CDC25B-CDK2/CyclinA binding inhibition; P30305+P24941; 0.72% of 94,000 active; AID 1259370; z-score (test concentration not listed); HTRF CDC25B-CDK2/CyclinA binding, anti-His/anti-Flag; stronger effect = higher value; in the data active = z-score above about 3.2
* = called active by the depositor. A selection: hits, their analogues and other compounds. The true share with any hit is near 0.9%.

CCOc1cccc(-c2nc3c(c(=O)[nH]2)Cc2cccc(OCC)c2O3)c1O was read as TAR Tat displ 7.23* and CDC25B CDK2 inh 0.25.
CCCCOc1ncnc2c1sc1nc(-c3ccco3)c3c(c12)CC(C)(C)OC3 was read as TAR Tat displ 1.19 and CDC25B CDK2 inh -0.94.
For O=C(O)/C=C/C(=O)Nc1ccc2c(c1)C(=O)c1ccccc1C2=O the results were CDC25B CDK2 inh 6.1*.
For Cc1nc2nc(NC(=O)C(C)Oc3ccccc3)[nH]n2c(=O)c1Cl (stereo not given) the results were TAR Tat displ -0.72 and CDC25B CDK2 inh -1.35.
`COc1cc2ncc(S(=O)(=O)c3ccccc3)c(N3CCC(C)CC3)c2cc1OC` gave TAR Tat displ 1.04 and CDC25B CDK2 inh 1.55.
`Cc1c(C(=O)NCCN2CCN(C)CC2)oc2c1-c1[nH]ncc1CC2` gave TAR Tat displ 0.93 and CDC25B CDK2 inh 0.88.
Screening O=C(CSc1nc2ncccc2[nH]1)N1CCc2ccccc2C1 returned TAR Tat displ 1.67 and CDC25B CDK2 inh 14.8*.
`C/C=C(\C)C(=O)N/N=C/c1cccnc1` gave CDC25B CDK2 inh 0.36.
Screening N#Cc1c(-c2cccnc2)cc(-c2ccc(F)cc2)nc1N returned TAR Tat displ 0.76 and CDC25B CDK2 inh -2.37.
Screening COc1ccc(C(=O)CSc2nnc(-c3ccco3)c(-c3ccco3)n2)cc1 returned TAR Tat displ 20.2* and CDC25B CDK2 inh -1.2.
For CSc1ccc(NC(=O)NCCN2CCc3ccccc3C2)cc1 the results were TAR Tat displ 1.53 and CDC25B CDK2 inh 12.7*.
`CCOC(=O)c1nc2ccccc2n(C(C)=O)c1=O` gave TAR Tat displ 0.02 and CDC25B CDK2 inh 19.4*.
`COc1ccc(NC2CCCCC2NS(=O)(=O)c2ccccc2)cc1` (stereo not given) gave TAR Tat displ 3.14 and CDC25B CDK2 inh -2.48.
`Cc1ccc(CNC(=O)c2cnc3sc(N4CCCC(C)C4)nn3c2=O)o1` (stereo not given) gave TAR Tat displ 0.49.
For CCCN1CCN(S(=O)(=O)c2ccc3[nH]c(=O)ccc3c2)CC1 the results were TAR Tat displ 2.98.
Screening COc1cc(OC)cc(C(=O)Nc2sc3c(c2C(N)=O)CCCC3)c1 returned CDC25B CDK2 inh -0.63.
CC(C)n1cnc2cc(NCc3ccco3)ccc21 was read as TAR Tat displ 0.19 and CDC25B CDK2 inh 7.83*.
For COc1ccc(Nc2nc(N3CCCC3)nc3c2cnn3C)cc1Cl the results were TAR Tat displ 1.89.
N#CC1=C(N)Oc2cc(O)ccc2C1c1ccc(OCc2ccccc2F)cc1 (stereo not given) was read as CDC25B CDK2 inh 0.83.
Screening Oc1cccc(-c2nc(-c3cccs3)c(-c3cccs3)[nH]2)c1 returned TAR Tat displ -3.22 and CDC25B CDK2 inh 18.7*.
Screening c1ccc(CCN2CCc3nc(N4CCN(c5ccccn5)CC4)ncc3C2)cc1 returned TAR Tat displ -0.17.
Cn1cnc2cc(NCc3ccco3)ccc21 was read as TAR Tat displ 0.29 and CDC25B CDK2 inh 16.8*.
For COCCNc1cc(N2CCN(C(=O)c3ccco3)CC2)c2noc3c2c1C(=O)c1ccccc1-3 the results were TAR Tat displ 2.75 and CDC25B CDK2 inh 0.55.
For O=C(C1CCN(S(=O)(=O)c2cnc[nH]2)CC1)N1CCN(c2cccc(Cl)c2)CC1 the results were CDC25B CDK2 inh -1.43.
`O=C(Cc1noc2ccccc12)NC1CC1` gave TAR Tat displ 2.77 and CDC25B CDK2 inh -1.17.
Screening O=C1c2ccccc2-c2onc3c(N4CCCC4)cc(NCCO)c1c23 returned TAR Tat displ -5.86 and CDC25B CDK2 inh -1.05.
For O=c1[nH]c(Nc2ccccc2)cc2ccccc12 the results were TAR Tat displ -7.37 and CDC25B CDK2 inh 16.1*.
For O=S(=O)(NCC1CCN(Cc2ccccc2F)CC1)c1cnc[nH]1 the results were TAR Tat displ 1.07.
COc1cccc2c1Oc1[nH]c(-c3ccc(O)cc3)nc(=S)c1C2 was read as TAR Tat displ -0.64 and CDC25B CDK2 inh 0.26.
`Cc1c(C(=O)O)sc2ncnc(Nc3ccccc3F)c12` gave TAR Tat displ 21.4*.

Source: PubChem BioAssay (Center for Chemical Genomics, University of Michigan)
